CCHFV vOTU inh = CCHFV vOTU protease inhibition | AID 651958 | Pep-AMC fluorescence | inhibition, % at 11.5 µM | 370,000 compounds, 0.55% hits; in the data active means inhibition above about 30%; further: 0% = vehicle wells with enzyme and 100% = no enzyme wells
Vc quorum ag = induces V. cholerae light production without autoinducers; activation, % at 18.7 µM; AID 588436; 350,000 compounds, 0.16% hits; V. cholerae BH1578 lux reporter, luminescence, 6 h; in the data active means activation mostly above about 9.7%, no sharp cut-off
TcdB inh = TcdB glycohydrolase inhibition. 350,000 compounds, 0.24% hits. inhibition, % at 9.99 µM. P18177. AID 652162. TcdB glycohydrolase enzymatic assay, plate reader; in the data active means inhibition above about 10%
SSB-PriA inh = K. pneumoniae PriA-SSBct interaction inhibition | AID 1272365 | inhibition, % at 33 µM | AlphaScreen SSBct-PriA binding, biotinylated peptide | 430,000 compounds, 0.6% hits; in the data active means inhibition mostly above about 37%, no sharp cut-off; inactive means mostly below about 20%;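 further: plate controls were negative control peptide for no effect and reference peptide for full effect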
SARS 3CLpro inh = SARS-CoV 3CLpro protease inhibition. P0C6X7. recombinant SARS-CoV 3CLpro, quenched FRET peptide cleavage. inhibition, % at 6 µM. 290,000 compounds, 0.14% hits; in the data active means inhibition above about 12%
DUSP3 inh = inhibitors of human VHR1 phosphatase (DUSP3). inhibition, % at 13.3 µM. 290,000 compounds, 0.52% hits. recombinant VHR phosphatase, pNPP absorbance. P51452. AID 1654; in the data active means inhibition above about 50%
Target sequence (P51452 whole entry, looked up): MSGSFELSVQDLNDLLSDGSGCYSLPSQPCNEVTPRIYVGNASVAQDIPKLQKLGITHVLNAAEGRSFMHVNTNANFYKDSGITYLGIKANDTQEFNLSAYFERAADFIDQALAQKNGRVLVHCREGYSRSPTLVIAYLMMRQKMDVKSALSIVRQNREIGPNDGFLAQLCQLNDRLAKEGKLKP
Active calls of the source: *; i = inactive; / = not tested or not shown; ! = not confirmed by another sample. An excerpt weighted towards active compounds, which were near 1.3% of everything screened.

SMILES	CCHFV vOTU inh	Vc quorum ag	TcdB inh	SSB-PriA inh	SARS 3CLpro inh	DUSP3 inh
Cc1ccsc1C(=O)NN=C1CCCCCC1	13	i	-1	18	-1	53*
CCOC(=O)N1CCN(Cc2c(NC(=O)c3ccc(OC)cc3)sc(C)c2C)CC1	/	/	/	7	/	/
CCOC(=O)N1CCc2nc(NC(=O)c3ccnn3CC)sc2C1	/	/	/	-6	/	/
CN(C)S(=O)(=O)NCc1ccc2c(c1)OCO2	3	0	/	-5	-4	-10
COCCCN1C2=C(C(=O)CC(C)(C)C2)C(c2ccc(OC)c(OC)c2)C2=C1CC(C)(C)CC2=O	-3	i	-8	-8	3	51*
COc1ccc(-c2nnc(SCC(=O)Nc3ccccc3)n2C)cc1	-7	36*	/	5	-1	3
O=C(c1csc(Nc2ccccc2)n1)N1CCN(c2ccccc2F)CC1	/	/	/	26*	/	/
COc1nn(C)cc1C(=O)NCCn1ccc(C(F)(F)F)n1	/	/	/	-27	/	/
O=C(O)c1cc(-n2cccn2)ccn1	/	/	/	75*	/	/
CC(O)(CNC(=O)c1ccc2nsnc2c1)c1cc2ccccc2s1 (stereo not drawn)	/	/	/	-8	/	/
CCc1ccc(N(CC(=O)NCc2ccc3c(c2)OCO3)C(=O)c2csnn2)cc1	6	-5	-10	-9	-2	53*
O=C(c1cc2occc2[nH]1)N1CCN(c2ccccc2O)CC1	/	/	/	-11	/	/
Cc1c(-c2nn3c(Cc4ccccc4)nnc3s2)nnn1-c1cccc(C(F)(F)F)c1	/	/	/	-2	/	/
O=C(Nc1ccc(O)cc1)/C(=C\c1ccncc1)NC(=O)c1ccccc1	13	0	24*	5	2	-17
Cc1ccc(S(=O)(=O)NCc2ccc3[nH]c(C)cc3c2)cc1	12	-2	0	43*	-3	16
N#C/C(=C\c1ccccc1)C(=O)NC1CC1	-12	1	1	-3	-1	53*
COc1cc2c(=O)n(CCC(=O)NCC3CCCO3)c(=O)n(CC(=O)c3ccc(Cl)cc3)c2cc1OC (stereo not drawn)	-9	-3	2	4	-7	51*
c1ccc(-c2csc(Nc3cccnc3)n2)nc1	-14	3	/	71*	3	14
O=C(CSc1n[nH]c(-c2ccccn2)n1)Nc1cccc(Cl)c1	-2	2	0	88*	-4	23
CCOc1ccccc1NC(=O)CN1CCC(c2nn(C)c(=O)n2C2CC2)CC1	/	/	/	-9	/	/
CCc1ccc(Oc2cc(N3CCC(C(=O)NCc4ccccn4)CC3)ncn2)cc1	/	/	/	-5	/	/
O=C(Nc1ccccc1)Nc1cccc(-c2nnco2)c1	-3	i	-2	-4	-8	53*
O=C(COc1ccc2ccc(=O)oc2c1)NCCN1CCOCC1	-1	i	13*	/	/	/
Clc1cccc(CSc2nccn2-c2ccccc2)c1	7	9	/	53*	7	8
O=C(NC(=S)NNC(=O)c1ccccc1O)c1cccs1	11	1	2	45*	1	7
SMILES	CCHFV vOTU inh	Vc quorum ag	TcdB inh	SSB-PriA inh	SARS 3CLpro inh	DUSP3 inh
Brc1ccc(CSc2nccn2-c2ccccc2)cc1	4	i	/	59*	6	10
COc1cc(C=C2CN(C)C(=O)C2=O)ccc1O	12	i	21*	/	/	/
c1ccc(-c2cn(C[C@H]3CC[C@@H]([C@@H]4CC[C@H](Cn5cc(-c6ccccn6)nn5)O4)O3)nn2)nc1	7	i	1	101*	-10	-3
CCOc1ccc(/C=N/n2nnnc2N)cc1O	-13	-3	19*	i	3	-34
O=c1[nH]c(C2CCN(S(=O)(=O)c3ccc4c(c3)OCCO4)CC2)nc2c1nnn2Cc1ccccc1	12	0	0	-1	3	53*
COc1cc2c(cc1OC)C(C)N(C(=O)c1cc3ccccc3o1)CC2 (stereo not drawn)	4	i	2	5	-1	51*
O=C(CCN1C(=O)/C(=C/c2ccco2)SC1=S)Nc1ccc(O)cc1C(=O)O	28	i	0	0	-1	-24
CCCCOC(=O)c1ccc(NC(=O)CSc2nnc(CCc3nc4ccccc4[nH]3)o2)cc1	/	/	/	-16	/	/
CCN(CCNC(=O)C1CCCN(Cc2nc(-c3ccc(OC)cc3)oc2C)C1)c1ccccc1 (stereo not drawn)	-1	-5	/	48*	3	4
COc1ccc(N2CCN(c3ccc(C(=O)O)cc3[N+](=O)[O-])CC2)cc1	2	i	-16	15	1	28
C[C@H](CO)N1C[C@H](C)[C@@H](CN(C)C(=O)Nc2ccc(C(F)(F)F)cc2)Oc2ccc(NC(=O)C3CCCCC3)cc2C1=O	3	0	14*!	1	/	/
Cc1cc(NN=Cc2ccccc2O)nc(N2CCOCC2)n1	/	/	/	9	/	/
Cc1cccc2sc(N(CCCN(C)C)C(=O)c3sc4ccccc4c3Cl)nc12	-5	0	/	40*!	3	8
COc1ccc(-c2ccc3c(c2)[C@@H]2[C@@H](CCN2C(=O)C2CC2)[C@@H](CO)N3C)cc1	/	/	0	/	/	/
O=C(COc1ccc(/C=N/NC(=O)c2ccc(O)cc2)cc1)Nc1cccc([N+](=O)[O-])c1	18	1	15*	i	-1	28
Cc1onc(-c2ccccc2Cl)c1C(=O)NCCN1CCN(c2ccccc2F)CC1	/	/	/	3	/	/
CCOc1ccc(N(CC(=O)NCCc2ccccc2)C(=O)CCC(=O)Nc2cc(C)ccn2)cc1	28	0	-2	104*	-5	30
Cc1nc(-c2ccccc2NC(=O)[C@H](C)n2nc(-c3cccs3)ccc2=O)cs1	/	/	/	3	/	/
Cn1cccc1-c1cc(C(=O)N/N=C/c2ccc(F)cc2)[nH]n1	2	0	2	/	0	-2
COc1cc(OC)c2c(-c3ccccc3)cc(=O)oc2c1C(CC(=O)N1CCOCC1)c1ccc(N(C)C)cc1 (stereo not drawn)	1	i	0	42*	/	26
CCN(CC)CCOC(=O)c1ccc(NC(=O)CCCN2C(=O)/C(=C\c3cccs3)SC2=S)cc1	22	i	0	42*	8	-8
COc1ccccc1C(=O)NNC(=S)NC(=O)c1cccs1	11	0	1	/	3	10
COc1ccc(O)c(/C=N/NC(=O)CSc2cccc3cccnc23)c1	/	/	/	i	/	/
CN(C)S(=O)(=O)c1ccc(C(=O)Nc2nnc(Cc3cccs3)o2)cc1	/	/	/	74*	/	/
